The source of these data is PubChem BioAssay AID485344 (National Center for Advancing Translational Sciences (NCATS), 2010).

As a reminder, the inhibition is the change of the read-out against control, counted positive when it falls.

Structures are written as SMILES. Out of some 340,000 compounds screened, about 6,900 (2%) were called active. Many of the other results were omitted from the sample, so actives are more common in it than they were. Values without a mark were called inactive. No stated cut-off is given here; in the data, active means inhibition above about 30%; inactive means below that, where a call was filed.

In the test the target is D(2) dopamine receptor (Homo sapiens) (UniProt P14416). In words: HTS Assay for Allosteric Antagonists of the Human D2 Dopamine Receptor: Primary Screen for Antagonists. Further: 0% is about no effect. Conditions: HEK293 TREx D2 cells, calcium flux, dopamine EC80; at 10 µM; hits give high values. An excerpt: NIH Chemical Genomics Center [NCGC] NIH Molecular Libraries Probe Centers Network [MLPCN] MLPCN Grant: NS064831-01 Assay Submitter (PI): David Sibley Dopamine receptors (DARs) are involved in the etiology and/or therapy of a number of neuropsychiatric and endocrine disorders. For instance, all receptor-based antiparkinsonian drugs work via stimulating the D2 DAR subtype whereas all FDA-approved antipsychotic agents are antagonists of this receptor. […] There are three different types of allosteric modulators that we are seeking, two of which will stimulate or augment receptor signaling, allosteric agonists and potentiators, while the third, allosteric antagonists, will attenuate receptor signaling. The present primary screening assay measures compound antagonism after an EC80 addition of dopamine by tracking calcium flux in a […], inducible Hek293 Trex D2 cell line.
Sequence of D(2) dopamine receptor (Homo sapiens) (P14416 whole entry, looked up): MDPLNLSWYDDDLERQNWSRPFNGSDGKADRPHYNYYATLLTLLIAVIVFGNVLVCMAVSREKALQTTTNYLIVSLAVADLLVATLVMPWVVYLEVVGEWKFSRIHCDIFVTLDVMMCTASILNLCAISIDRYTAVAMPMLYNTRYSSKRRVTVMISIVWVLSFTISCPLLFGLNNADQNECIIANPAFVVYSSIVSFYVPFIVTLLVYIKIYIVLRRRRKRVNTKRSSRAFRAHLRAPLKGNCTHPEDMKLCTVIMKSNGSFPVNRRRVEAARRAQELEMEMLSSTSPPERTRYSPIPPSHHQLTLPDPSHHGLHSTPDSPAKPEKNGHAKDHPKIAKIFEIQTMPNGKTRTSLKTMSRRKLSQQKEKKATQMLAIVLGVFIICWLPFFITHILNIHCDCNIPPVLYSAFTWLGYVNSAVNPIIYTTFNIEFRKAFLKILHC
Freshly passaged cells are plated in 1536 well black, clear bottom plates at a density of 4000 cells/well in 3 ul of complete media containing 1x tetracycline inducer. After an overnight incubation at 30 C in 5% CO2, cells are loaded with 2 ul of the no wash Calcium Assay Kit (ABD Bioquest) and incubated at room temperature for 30 to 90 minutes. Agonist read: A 10 cycle (1 second/cycle) baseline measurement is taken and then the FDSS online 1536 pintool delivers 23 nl of compound library (as well as dopamine controls) to the plate. The plate is measured for kinetically at 1 cycle/sec for 180 seconds. Following the 180 second read, 1 ul of an EC80 (negative modulation assay) is delivered by an onboard pipette head. Measurements are taken kinetically for an additional 180 seconds.
For the molecule `CCOC(=O)c1c(C)oc(C)c(C(=O)OCC)c1=O`, the inhibition is -5.88%. The same measure for `CN(C)CCNC(=O)Cc1ccc([N+](=O)[O-])cc1`: -7.39%; for `Cc1ccc(S(=O)(=O)N(C)C)cc1NC(=O)CN1c2cccc3cccc(c23)S1(=O)=O`: 37% (active); for `O=C(CCN1CCN(c2ccccc2)CC1)NNC(=S)Nc1ccccc1`: 61.2% (active). `O=C(NCC(c1cccs1)N1CCOCC1)c1cc(Cl)ccc1[N+](=O)[O-]` (stereo unspecified): the inhibition was 11.5%. Consider `O=C(CSc1nc2[nH]c(=O)[nH]c(=O)c2s1)Nc1cccc(F)c1`, for which the inhibition is -3.77%.

Regarding `COc1cccc(CNS(=O)(=O)c2ccc3c(c2)CC(C)N3C(C)=O)c1` (stereo unspecified), the inhibition was -5.54%. For the molecule `C/C=C/c1ccc(OCC(O)CN2CCCCCCC2)c(OC)c1` (stereo unspecified), the inhibition was -10.5%.

With `O=C(c1ccccc1)c1ccc(OCC(O)CN2CCCC2)cc1` (stereo unspecified), the inhibition was 71.8% (active). As for `O=C(O)Cc1sc(-c2ccccc2)nc1-c1cccs1`, the inhibition is 3.67%.

With `Cc1cc(C)cc(NC(=S)NCc2ccc(F)cc2)c1`, the inhibition was 17.7%.

Turning to `O=C(Nc1cccc(C(=O)NC2CC2)c1)c1ccc(F)c(S(=O)(=O)N2CCOCC2)c1`, the inhibition is -7.88%. Take `CN(CCOc1ccccc1)C(=O)c1cc(-c2ccco2)nc2ccccc12`: the inhibition was 3.66%. Consider `CC1CC(C)CN(CC(=O)Nc2ccc(S(N)(=O)=O)cc2)C1` (stereo unspecified), for which the inhibition was -1.67%. Take `O=C(C1CCN(Cc2ccc(Cl)cc2)CC1)N1CCN(Cc2ccc3c(c2)OCO3)CC1`: the inhibition is -7.43%.

As to `CN(CC(=O)Nc1cccc(F)c1)C(=O)C1CC(=O)N(CCc2ccccc2)C1` (stereo unspecified), the inhibition is 33.5% (active). As for `Cc1cccc(CN2CCC(CNC(=O)Nc3ccc(F)c(Cl)c3)CC2)c1`, the inhibition is -7.23%. As for `O=C(CSc1ccccc1)Nc1cccc(S(=O)(=O)N2CCOCC2)c1`, the inhibition is 12.8%.

As for `CN(C)S(=O)(=O)c1ccc(C(=O)NCC2(N3CCOCC3)CCCCC2)cc1`, the inhibition was 8.22%.

Turning to `O=S(=O)(c1ccc(Br)cc1)c1nc(-c2ccccc2)oc1N1CCOCC1`, the inhibition is 15.8%. The same measure for `CC(C)OCCCNc1ncnc2c1[nH]c1ccc(F)cc12`: -11.8%; for `OCCNCCOc1ccc(Cl)c(Cl)c1`: 33.4% (active).

In the case of `CCOC(=O)COc1ccc([N+](=O)[O-])cc1`, the inhibition is 5.2%. On to `Nc1nnc(SCCN2C(=O)c3ccccc3S2(=O)=O)s1`, for which the inhibition is 49.1% (active). As to `O=C(Nc1ccccc1)Nc1nc2ccccc2s1`, the inhibition was 38.1% (active). `Cc1cc(C)cc(NC(=O)C(c2ccccc2)N2CCN(CC(=O)N3CCCC3)CC2)c1` (stereo unspecified): the inhibition was 3.24%. The same measure for `CN(CC(=O)Nc1ccc(Cl)cc1)CC(=O)Nc1cccc2ccccc12`: -6.32%; for `O=C(COc1ccc(Br)cc1F)NC1CCN(Cc2ccccc2)CC1`: 52.9% (active); for `Cc1cc(C)c(S(=O)(=O)N2CCC(C(=O)OCc3c(C)noc3C)CC2)c(C)c1`: 7.04%.

Regarding `O=C1C=C(c2cc(C(F)(F)F)cc(C(F)(F)F)c2)C[C@@H](c2ccc3c(c2)OCO3)C1`, the inhibition is 8.46%. Regarding `Cc1cc(C)cc(NC(=O)COC(=O)c2cc(C)oc2C)c1`, the inhibition is -1.43%. The same measure for `COc1cc(-c2nnn(CC(=O)NCc3ccccc3)n2)cc(OC)c1OC`: -2.02%; for `COC(=O)Cn1c(O)c(N=NC(=O)OC)c2ccccc21`: 11.2%; for `Cc1cc(C(=O)COc2ccc(Br)cc2F)c(C)n1C1CC1`: -10.6%.

In the case of `CN1CCN(S(=O)(=O)c2cccc(C(=O)Nc3sccc3C#N)c2)CC1`, the inhibition was 0.535%. On to `COc1ccc(-c2c(C#Cc3ccccc3)c3ccccc3n2C)cc1`, for which the inhibition was 9.11%. For the molecule `CC(=O)Nc1ccc(NC(=O)CCN2C(=O)C3CC=CCC3C2=O)cc1` (stereo unspecified), the inhibition is 16.4%. For the molecule `O=C(O)Cc1sc(-c2ccc(C(=O)O)cc2)nc1-c1ccccc1`, the inhibition was 32.7% (active). For `COc1ccc(Nc2ncnc3sc(-c4ccccc4)cc23)c(OC)c1`, the inhibition was -16.4%. For the molecule `CN1C(C(=O)NCC2CC2)CC2Cn3c(nc4ccccc43)C21` (stereo unspecified), the inhibition was 6.56%.

In the case of `CCN(CC(=O)Nc1cccc(S(=O)(=O)N2CCCCC2)c1)Cc1ccccc1`, the inhibition was 0.844%.

Consider `CCc1nnc(NC(=O)c2ccc(S(=O)(=O)NC3CCCCC3)cc2)s1`, for which the inhibition was -18.8%. Regarding `CCN(CC(=O)Nc1c(F)cccc1F)C(=O)C1CCC1`, the inhibition is -5.66%. Regarding `CC(C)n1ncc2c(C(=O)Nc3ccc(CC#N)cc3)cc(C3CC3)nc21`, the inhibition was -20.3%. Regarding `CCN1CCN(CCCCOc2ccccc2F)CC1`, the inhibition is 3.79%.

For the molecule `COc1ccccc1C(=O)NC(CCSC)C(=O)NNC(=O)c1csc(N2CCOCC2)n1` (stereo unspecified), the inhibition is 6.58%. As for `Cc1ccc(S(=O)(=O)N(CC(O)CN2C(=O)NC(C)(C)C2=O)c2cccc([N+](=O)[O-])c2)cc1` (stereo unspecified), the inhibition was 30.4% (active).

In the case of `CN1CCN(CCCCOc2ccccc2-c2ccccc2)CC1`, the inhibition is 69.9% (active). For the molecule `C=CCC(NC(=O)Cc1ccccc1)C(=O)NCCC` (stereo unspecified), the inhibition was 1.08%. The same measure for `O=S(=O)(c1ccc(Br)cc1)c1nc(-c2ccccc2)oc1NCc1cccnc1`: 9.02%; for `Cc1ccc(OCCCC(=O)Nc2ccc3c(c2)OCCO3)cc1`: -2.09%.

`Cc1ccc(NC(=O)Nc2cc(-c3ccccc3)nn2C)cc1Cl`: the inhibition was -13.2%. `S=C(Nc1cccc(Cl)c1)Nc1ccc2cn[nH]c2c1`: the inhibition was -2.72%. On to `O=C(COc1coc(CN2CCN(c3ccccc3)CC2)cc1=O)Nc1ccccc1F`, for which the inhibition was 16.7%. In the case of `CCOc1ccc(S(=O)(=O)N2CCCCC2)cc1NC(=O)CN1CCCC1c1cccs1` (stereo unspecified), the inhibition was 19.6%. For `CNC(=O)C(NC(=O)c1ccccc1)=C(C)C` the value was -6.51%.
